# Laboratory results reported in PubChem BioAssay (NCI).
# The panel holds about 79,000 compounds, 15% with a hit somewhere; the sample as a whole holds those more often. Values without a mark were called inactive. Calls of active or inactive are those of the source. Cut-off read from the data, not from the text of the source: active = growth inhibition above about 70%; inactive = the rest.
# Assay: NCI Yeast Anticancer Drug Screen. Data for the cln2 rad14 strain (AID 165);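 note: 0% = growth equal to vehicle treated cultures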
# Settings: S. cerevisiae cln2 rad14 strain, at 50.0 µM (retest, dose inferred, filed as 5.0), hits give high values
# Method in brief: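 cln2 rad14 yeast strain; compound exposure; growth inhibition read vs vehicle controls.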
row,SMILES,growth inhibition
1,CCSC1(SCC)C(=O)OC2=C(CCCC2)C1N1CCOCC1 (configuration not stated),31%
2,NC(=O)C(CCc1cccc2ccccc12)c1ccccc1 (configuration not stated),-3%
3,NC(CCCCCC(N)C(=O)O)C(=O)O (configuration not stated),-83%
4,CN(C)CC(CN(C)C)C(=O)C1CCCCC1,89% (active)
5,O=C1/C(=C/c2ccc([N+](=O)[O-])cc2)Sc2scc(-c3cccc([N+](=O)[O-])c3)[n+]21,98% (active)
6,CC(C)(C)c1cc(C(P(=O)(c2ccccc2)c2ccccc2)P(=O)(c2ccccc2)c2ccccc2)cc(C(C)(C)C)c1O,88% (active)
7,COC(=O)c1cc(=O)n(-c2ccccc2C(F)(F)F)c(SC)n1,87% (active)
8,CSC(SC)=C1C(=O)NC(Cc2ccccc2)C1=O (configuration not stated),24%
9,c1ccc(C(c2ccccc2)c2ccc3ccccc3n2)cc1,45%
10,CN(C)c1nc(N(C)C)nc([N+](C)(C)C)n1,-1%
11,CCCNC(=S)N/N=C(/C)c1nccc2ccccc12,7%
12,OC(CN1CCc2ccccc2C1)c1ccc2ccccc2c1 (configuration not stated),58%
13,Nc1nc(N)c2nc(CNc3ccc(C(=O)NC(CCC(=O)O)C(=O)O)cc3)ccc2n1 (configuration not stated),21%
14,O=c1c2ccccc2c2ccccc2n1O,89% (active)
15,CC(=O)N1c2ccccc2Sc2ccc3ccc(C(=O)CCl)cc3c21,97% (active)
16,CC(NNC(=S)N1CC2CCC(CC2)C1)c1nccc2ccccc12 (configuration not stated),95% (active)
17,O=C1O/C(=C(\Cc2ccccc2)c2ccccc2)N(c2ccccc2)C1=O,-9%
